Experimental findings from PubChem BioAssay AID1508602 (The Scripps Research Institute Molecular Screening Center, 2020) are described below.

In all, about 650,000 compounds went through this assay and about 6,800 (1%) were called active. This is one part of a sample in which actives are shown more often than they occur. Values without a mark were called inactive. Rule as the data show it: active = activation above about 4.9%; inactive = the rest.

This assay deals with G-protein coupled receptor 151 (Homo sapiens) (UniProt Q8TDV0). Kind of assay: activates the human receptor GPR151, primary screen, cell-based, PathHunter beta-arrestin, luminescence (AID 1508602).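 Also: 0% = median of compound wells and 100% = cells with positive control.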 Particulars: PathHunter beta-arrestin GPR151 cells, at 11.2 µM, hits give high values.
G-protein coupled receptor 151 (Homo sapiens), sequence (Q8TDV0 whole entry, looked up): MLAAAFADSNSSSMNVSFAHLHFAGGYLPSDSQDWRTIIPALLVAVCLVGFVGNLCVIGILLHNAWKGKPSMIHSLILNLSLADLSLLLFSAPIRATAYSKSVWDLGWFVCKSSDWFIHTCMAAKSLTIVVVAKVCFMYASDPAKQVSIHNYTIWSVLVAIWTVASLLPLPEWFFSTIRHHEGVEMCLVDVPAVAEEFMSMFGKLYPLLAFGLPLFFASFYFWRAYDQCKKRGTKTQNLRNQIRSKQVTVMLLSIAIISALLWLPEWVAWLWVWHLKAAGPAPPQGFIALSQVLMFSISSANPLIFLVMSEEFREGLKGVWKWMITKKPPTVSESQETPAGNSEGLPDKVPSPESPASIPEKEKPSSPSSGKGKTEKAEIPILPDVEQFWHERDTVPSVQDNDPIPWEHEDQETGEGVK
`CCN(CC)C(=O)C1CCCN(c2nc3ncnc(NCCc4ccc(OC)cc4)c3[nH]2)C1` (centres undefined): the activation is 0.885%.
The result for `CCN1CCN(C(=O)c2cc3c(=O)n(C)c4ccccc4c3s2)CC1` reads 0.989%; that for `COCCNc1nc2nonc2nc1N1CCCC1c1nccs1` (centres undefined), 1.38%; that for `COCCNC(=O)CCCNC(=O)Cn1cnc2sc(C)c(C)c2c1=O`, 1.23%.
Under `CC(C)(C)C1CCC(=NNC(=O)C(=O)NCCc2ccccc2)CC1` (centres undefined) stands 6.69% (active); under `COc1cc(CN(C(=O)c2cncs2)C2CCCC2)cc(OC)c1OCC1CCCO1` (centres undefined), -1.02%; under `CCOC(=O)N1CCc2c(sc(NC(=O)CCSc3ccccc3)c2C#N)C1`, 0.685%.
Regarding `CCC(C(=O)N1CCN(C)CC1)n1c(C)c2cnn(-c3ccccc3)c(=O)c2c1C` (centres undefined), the activation is -1.42%.
The result for `CC1=C(C(N)=O)C(c2ccc(F)cc2)n2nc(CCCO)nc2N1` (centres undefined) reads 0.25%; that for `CSc1ccc(/C=N/NC(N)=S)cc1`, 0.328%.
Under `CC(C)Cn1c(=O)c2c(nc3n2CCCN3c2ccc(Br)cc2)n(C)c1=O` stands -0.288%; under `COc1ccc(NC(=O)c2cc3cccc(OC)c3oc2=O)cc1OC`, -1.45%; under `CC(=O)Nc1nc(C)c(-c2csc(Nc3ccc(C)cc3)n2)s1`, 0.136%.
Under `COCCNC(=O)c1cc2c(=O)n3ccccc3nc2n(CCc2ccccc2)c1=N` stands 4.99% (active).
`COc1ccccc1NC(=O)c1c(NCc2cccs2)sc2c1CCCC2`: the activation is 1.25%.
Under `CCN(CC)c1nc(NCc2ccccc2)nc(NCc2ccc3c(c2)OCO3)n1` stands 0.801%; under `COc1cccc(N2C(=O)C3CCCN3C2c2ccc(F)cc2)c1` (centres undefined), 1.08%.
The result for `O=C(O)c1ccc(-c2nc(-c3cccs3)c(-c3cccs3)[nH]2)cc1` reads 1.43%; that for `O=C1/C(=C\c2ccccc2)C(N2CCOCC2)=NN1c1ccc([N+](=O)[O-])cc1`, 6.57% (active); that for `COc1cc2nc(-c3ccc(N4CCOCC4)nc3)nc(Nc3ccc(NC(C)=O)cc3)c2cc1OC`, 0.834%.
The result for `CCOc1ccc(C2=C(C(=O)CC)Sc3nnc(CC)n3N2C(=O)CC)cc1` reads -0.342%; that for `O=C(c1ncoc1-c1cccs1)N1CCN(c2ccc(C(F)(F)F)cn2)CC1`, 0.0668%.
As to `CCCOC1(C(F)(F)F)NC(=O)N(c2ccc(C(C)C)cc2)C1=O` (centres undefined), the activation is 10.8% (active).
The result for `N#Cc1cccc(S(=O)(=O)Nc2cccc(Br)c2)c1` reads 0.99%; that for `COc1cc(Nc2ccnc(Nc3ccncc3)n2)cc(OC)c1OC`, 1.57%.
The result for `Cc1ccc(CN(C)Cc2nc3sc4c(c3c(=O)[nH]2)CCC4)o1` reads 0.643%.
The result for `COc1cccc(-c2nnc(N)s2)c1` reads -0.725%; that for `CCCCOc1ccccc1CNCC`, 6.95% (active).
For `CCOC(=O)c1cc[n+](CC(=O)c2ccc(NC(=O)c3ccccc3)cc2)cc1`, the activation is -2.71%.
Turning to `N#CCCn1c2ccc(Cl)cc2c2cc(Cl)ccc21`, the activation was 2.4%.
As to `Cc1ccc(N2C(=O)NC(NC(=O)c3cccs3)(C(F)(F)F)C2=O)cc1` (centres undefined), the activation is 1.1%.
Under `Cc1ccc(C)c(CN2CCC(n3nccc3NC(=O)C(C)(C)C)CC2)c1` stands 5.02% (active); under `COc1ccc(NC(=O)c2ccc(F)c3ccccc23)cc1`, 0.361%.
The result for `Cc1ccc2[nH]c3c(=O)n(CC(=O)NCCC4=CCCCC4)cnc3c2c1` reads 0.423%; that for `CC(C)CC(NS(=O)(=O)c1ccc2c(c1)oc(=O)n2C)C(=O)N1CCC(C)CC1` (centres undefined), -0.109%.
For the molecule `Cc1c2cnn(-c3ccccc3)c(=O)c2c(C)n1CCCC(=O)N1CCN(C)CC1`, the activation was 0.178%.
Regarding `C=CCn1cnc2sc(C)c(-c3ccc(Cl)cc3)c2c1=O`, the activation is 1.23%.
Consider `Cc1nn(C)c(C)c1-c1nc(Nc2ccc(Oc3ccccc3)cc2)c2ncn(-c3ccsc3)c2n1`, for which the activation was 0.158%.
Under `Cn1nc2c(nc1=O)[nH]c1ccccc12` stands -0.513%; under `CC(NC(=O)Cc1ccc(-c2ccccc2)cc1)c1nc(-c2cccnc2)n[nH]1` (centres undefined), -0.113%; under `CCC(=O)NC(c1nnc2n1CCN(Cc1ccc3cccnc3c1)CC2)C(C)C` (centres undefined), 0.149%.
The result for `Cc1nc(-c2cccc(NC(=O)C3CC(=O)c4ccccc43)c2)cs1` (centres undefined) reads 7.17% (active).
On to `COc1ccc(S(=O)(=O)Oc2ccc(Cl)c3cccnc23)cc1OC`, for which the activation is 2.28%.
The result for `CCOC(=O)c1c(NC(=O)Nc2cccc(Cl)c2)sc2c1CCCC2` reads 0.0535%; that for `COCCCNCc1c(C(=O)O)n(Cc2ccccc2F)c2cc(OC)ccc12`, 1.64%.
The result for `Cc1ccc(C(=O)NCC(=O)OCC(=O)Nc2cccc(Cl)c2)s1` reads 0.82%.
`CCOc1cc2c(cc1OCC)C(c1ccc(OC)c(C)c1)NCC2` (centres undefined): the activation was 0.975%.
The result for `Cc1ccc(-c2nnc(NCc3ccccc3)c3ccccc23)cc1S(=O)(=O)N1CCOCC1` reads -0.185%.
Under `CC(C)c1ccc(CN[C@H]2C[C@H]3C(=O)N[C@@H](COCc4ccccc4)C(=O)N3C2)cc1` stands 5.83% (active).
In the case of `Cc1ccc(Nc2cc(C)nc3nncn23)cc1`, the activation is -0.458%.
Under `CCC(CC)C(=O)Nc1cccc(F)c1` stands 4.27%.
The result for `COc1ccc(-c2cc(N)n(S(=O)(=O)c3ccccc3)n2)c(OC)c1` reads 6.94% (active); that for `OCc1ccccc1CNc1ccc(F)cc1`, 10.3% (active).
Under `C[C@H]1Cc2c(COc3ccccc3)nc3c(c2CO1)CN(C(=O)NCc1ccco1)CC3` stands 8.56% (active); under `CC(=O)N(C)c1ccc(N=Cc2ccc3ccccc3c2)cc1`, -0.522%; under `CN(C)S(=O)(=O)c1cccc(C(=O)N2CCCc3ccccc32)c1`, 1.08%.
For `Cc1ccc2nc(/C(C#N)=C/c3ccccc3F)[nH]c2c1`, the activation was -0.301%.
The result for `O=C(/C=C/c1ccccc1)c1ccccc1O` reads 5.61% (active); that for `COC(=O)c1sc(SC)nc1Nc1ccnc(Nc2ccc(N3CCOCC3)cc2OC)c1`, 0.519%; that for `O=C1CC(N2CCN(Cc3ccccc3)CC2)C(=O)N1c1ccccc1F` (centres undefined), -0.408%.
The result for `Cc1ccc(C2=NN(C(=O)CCC(=O)O)C(c3ccc(C)cc3)C2)cc1` (centres undefined) reads -1.19%; that for `CCC(C)C(=O)N1CCc2c(C(=O)NCc3ccsc3)c(OC)cc(=O)n2CC1` (centres undefined), 0.148%.
The result for `Cc1ccc[n+](-c2ncnc(N)c2[N+](=O)[O-])c1` reads 6.28% (active); that for `CCN1CCN(C(=O)C(C)Oc2ccc(Cl)cc2Cl)CC1` (centres undefined), -0.795%; that for `O=C(N/N=C/c1ccccc1O)c1cc(-c2ccc(Cl)cc2)n[nH]1`, -0.397%.
As to `N#Cc1ccccc1OCC(=O)OCC(=O)Nc1ncc(Cl)cc1Cl`, the activation was 0.379%.
As for `Cc1cccnc1-c1ccc2c(c1)CC(CNC(=O)[C@@H]1CCC(=O)N1)O2` (some centres undefined), the activation is 0.168%.
The result for `Cc1ccc(NC(=O)CSc2nc3cc4c(cc3cc2C#N)OCCO4)cc1` reads -1.17%; that for `CC(=O)c1cccc(-c2cccc(C(=O)Nc3ccc(N4CCOCC4)cc3)c2)c1`, -0.102%.
Under `COc1ccc(C(=O)C2CCN(CC(N)=O)CC2)cc1` stands -1.68%.
Under `COCc1cc(C)c(C#N)c(N(C)C)n1` stands 0.894%; under `COc1cc(Cl)c(C)cc1NC(=O)Cn1cnc2sc(C)c(C)c2c1=O`, 0.0902%; under `COc1ccc([N+](=O)[O-])cc1NC(=O)c1cccc(Cl)c1Cl`, -1.48%.
Regarding `CCOc1ccc(S(=O)(=O)c2c[nH]c3cc(OC)c(OC)cc3c2=O)cc1`, the activation was 0.157%.
The result for `COc1cccc(/C=C/C(=O)c2cc3ccccc3oc2=O)c1` reads -0.0229%.
Under `COc1ccc(C(=O)Nc2ccc(S(=O)(=O)NC(C)C)cc2)cc1` stands 5.49% (active); under `CC1(C)CC(=O)c2cc(C(=O)Nc3cccc(F)c3)c(=O)n(-c3ccccc3)c2C1`, 0.451%; under `CCN(CC)S(=O)(=O)c1cccc(C(=O)N/N=C(\C)c2ccc(C#N)cc2)c1`, -0.108%.
Under `Cc1cc(S(=O)(=O)n2cc(-c3cccc(F)c3)c(N)n2)ccc1F` stands 0.532%.
As to `CC1(C)Oc2ccc(C(=O)N3CCOCC3)cc2N(CC(=O)Nc2ccccc2)C1=O`, the activation is -0.343%.
The result for `O=C(Nc1ccc2c(c1)C(=O)Nc1cc(Cl)ccc1O2)c1cccc(F)c1` reads -0.172%.
The result for `CCOc1cccc(NC(=O)Cn2nc(-c3ccc4c(c3)OCCO4)ccc2=O)c1` reads 8% (active).
Under `O=C(CSc1nnnn1-c1ccc2c(c1)OCCO2)NNC(=O)c1ccco1` stands 2.23%; under `O=C(Cc1ccccc1)N1CCCc2ccccc21`, 0.472%; under `CCC(CC)C(=O)Nc1ccc(S(=O)(=O)Nc2ncccn2)cc1`, -0.125%.
With `COc1ccc(OC)c(NC(=O)Cn2c(=O)n(Cc3ccccc3)c(=O)c3ccccc32)c1`, the activation is -0.558%.
The result for `NC(=O)c1c(NC(=S)NC(=O)c2ccccc2)sc2c1CCCCCC2` reads -0.485%; that for `O=C(c1cccc(NS(=O)(=O)c2ccc(Cl)cc2)c1)N1CCCC1`, -1.72%.
The result for `Nc1ncnc(Oc2ccccc2Cl)c1[N+](=O)[O-]` reads 1.64%.
